Bioassay records (PubChem)
TDP1 block: TDP1 (human) enzyme inhibition | actives 0.28% (n = 350,000) | Potency, µM (doses to about 130 µM), for the others: at the highest dose activity change, negative = inhibition, usual class: inhibitors | recombinant TDP1, AlphaScreen DNA substrate cleavage | AID 485290 | Q9NUW8; note: nearly all actives have a fitted effect of over 40% in size
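Signal: AlphaScreen proximity between streptavidin donor and anti-FITC acceptor beads on intact substrate. Reaction: Tdp1 1 nM, substrate 15 nM final, 5 min RT after 15 min compound preincubation.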
PLK1 PBD block: PLK1 (human) polo-box domain binding inhibition; Plk1 PBD binding of FITC phosphopeptide, fluorescence polarization; Potency, µM, inactives show max response, negative = inhibition, actives largely listed as inhibitors; actives 2.8% (n = 360,000); AID 720504; note: series mostly up to about 57 µM; nearly all actives have a fitted effect of over 65% in size
Target sequence (P53350 whole entry, looked up, the tested form may be a part): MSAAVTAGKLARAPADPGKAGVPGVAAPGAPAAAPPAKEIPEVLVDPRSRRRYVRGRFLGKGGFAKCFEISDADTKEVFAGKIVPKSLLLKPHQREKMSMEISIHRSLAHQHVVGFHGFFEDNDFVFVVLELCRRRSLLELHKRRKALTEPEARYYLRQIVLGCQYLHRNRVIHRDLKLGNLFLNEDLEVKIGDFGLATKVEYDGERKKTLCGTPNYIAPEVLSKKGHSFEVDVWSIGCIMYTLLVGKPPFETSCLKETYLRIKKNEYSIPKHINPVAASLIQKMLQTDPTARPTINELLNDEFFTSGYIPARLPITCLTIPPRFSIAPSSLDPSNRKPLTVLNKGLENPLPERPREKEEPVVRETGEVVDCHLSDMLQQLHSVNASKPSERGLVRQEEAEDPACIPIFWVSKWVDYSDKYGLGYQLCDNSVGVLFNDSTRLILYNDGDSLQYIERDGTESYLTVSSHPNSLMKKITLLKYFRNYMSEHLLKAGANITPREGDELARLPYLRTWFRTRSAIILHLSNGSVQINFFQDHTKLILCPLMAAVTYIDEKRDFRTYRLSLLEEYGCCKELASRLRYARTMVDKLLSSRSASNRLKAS
KAT2A inh: blocks human GCN5L2 histone acetyltransferase; Q92830; GCN5L2 HAT assay, ThioGlo1 CoA-SH fluorescence; Potency, µM (highest dose often 58.9 µM), for inactives: top-dose activity change, negative = inhibition, usual class: inhibitors; actives 0.21% (n = 390,000)
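Compounds, pin-transferred from DMSO stocks, meet 20nM GCN5L2 for 15 min before the reaction begins with H3(1-25) peptide (75uM) and acetyl-CoA (70uM). Thiol-reactive ThioGlo1 reports CoA release over 20 min at room temperature.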
DT40 TDP1 CPT: growth inhibition of DT40 Tdp1-/-;hTDP1 cells with camptothecin (screen for TDP1 inhibitors) | chicken DT40 Tdp1-/-;hTDP1 cells + 20 nM CPT, ATP luminescence, 48 h | Potency, µM (highest dose often 46.2 µM), for inactives: at the highest dose activity change, negative = growth inhibition, most hits filed as inhibitors | actives 12% (n = 420,000) | AID 686979; note: nearly all actives have a fitted effect of over 55% in size
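Cell growth measured by CellTiter-Glo luminescence after a minimum 48 h, 37 C compound exposure with 20 nM CPT in Tdp1-knockout DT40 cells stably expressing hTDP1, seeded 400/well; qHTS titration format.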
VDR inh: blocks the human vitamin D receptor. actives 0.93% (n = 400,000). VDR-SRC2-3 peptide fluorescence polarization, 2 h. Potency, µM, without a hit: max response, negative = inhibition, usual class: inhibitors. P11473
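Reagent solutions, kept cold and dark, are dispensed first; compounds are then pinned in at 23 nl, plates briefly spun, and incubated 2 h at ambient temperature. Inhibition of VDR–SRC2-3 peptide binding is read by fluorescence polarization.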
TDP1 cell noCPT: qHTS for Inhibitors of human tyrosyl-DNA phosphodiesterase 1 (TDP1): qHTS in cells in absence of CPT | DT40 Tdp1-/- hTDP1 cells, no CPT, ATP luminescence, 48 h | Potency, µM (top dose mostly 46.2 µM), without a hit: at the top dose activity change, negative = growth inhibition, hits mostly inhibitors | actives 15% (n = 420,000) | AID 686978, 2013; note: nearly all actives have a fitted effect of over 55% in size
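Stably hTDP1-transfected Tdp1-null chicken DT40 cells were treated with library compounds minus camptothecin and grown for at least 48 hr at 37 °C, after which cellular ATP was quantified by luminescence.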
Numbers without * were called inactive; ? = inconclusive; . = not tested or not shown. Rows were chosen to be rich in hits. Some 18% of all compounds tested hit in one or more screens of this group. Calls come from the whole dose curve; as a rule, active = well fitted curve in the direction sought with a large enough effect; inconclusive = small, poorly fitted or top-dose-only effect, or another doubt; inactive = no such curve, though single readings can be large; an effect the other way counts as inactive or inconclusive. % is set by controls: 0 for no effect and ±100 for the full control effect; potency is the fitted concentration of half-maximal effect.

SMILES	TDP1 block	PLK1 PBD block	KAT2A inh	DT40 TDP1 CPT	VDR inh	TDP1 cell noCPT
CCCCN1C(=N)N([C@@H](CCC)CN2CCC[C@H]2CN2C(N)=NC[C@@H]2Cc2ccccc2)C[C@H]1[C@H](C)CC	-15.0%	-13.9%	-0.7%	13µM*	-16.0%	11.6µM*
CCOC(=O)[C@H]1[C@H]2COc3ccc(Br)cc3[C@@H]2N2C(=O)c3ccc(Cl)cc3NC(=O)[C@@]12C	0.1%	0.8%	-4.6%	18.4µM*	-0.2%	18.4µM*
CCCN(CC(=O)Nc1ccccc1OC)C(=O)c1ccccn1	0.1%	-2.5%	3.1%	-1.4%	-1.3%	-3.2%
O=C(c1ccoc1)N1CCN(c2cc(-c3ccncc3)nc3cc(-c4cccc(Cl)c4)nn23)CC1	.	-25.5%	.	13µM*	.	5.8µM*
N#CC1=C(N)NC(SCc2ccccc2)=C(C#N)C12CCCC2	5.3%	?	-10.5%	?	?	18.4µM*
COC(=O)[C@@]12CCCCN1[C@H](c1ccc(-c3cccc(Cl)c3)cc1)[C@@H]1C(=O)N(C)C(=O)[C@@H]12	1.0%	-21.4%	-3.8%	20.6µM*	-18.5%	13µM*
O=C(c1ccc(COc2ccc(Cl)cc2)o1)N1CCN(Cc2ccc3c(c2)OCO3)CC1	4.5%	0.4%	-15.6%	?	-5.4%	11.2µM*
Cc1cc(C)c(Cn2c(=O)n(CCCCCC(=O)NCc3ccc4c(c3)OCO4)c(=O)c3sccc32)c(C)c1	0.0%	.	-3.5%	?	-14.9%	?
O=C(c1nc2ncccn2n1)N1CCOc2ccc(C(O)C(c3ccccc3)c3ccccc3)cc2C1 (stereo unspecified)	.	.	.	?	.	-45.9%
O=C(COc1ccc(C(=O)c2ccccc2)cc1)NC1CCCCC1	5.5%	-10.4%	-2.0%	-6.4%	-25.5%	-17.7%
CC1CN(C(=O)N2CCC(C(=O)NCCCc3ccccc3)CC2)c2cc(Cl)ccc2O1 (stereo unspecified)	1.3%	.	-15.9%	18.4µM*	3.9%	13µM*
CN(N)c1ccc2c(C(F)(F)F)cc(C(F)(F)F)nc2n1	4.6%	23.8µM*	-6.1%	?	-12.1%	?
COc1ccccc1NC(=O)CSc1cn(CC(=O)N2CCCC2)c2ccccc12	7.7%	.	-3.4%	?	4.9%	?
O=C(CSc1nc(=O)n2ccccc2n1)NC1CCCCC1	-4.3%	-0.3%	2.8%	5.0%	-4.9%	-1.4%
Cc1cc(C)c(S(=O)(=O)OC[C@H]2C=CC[C@@H](CCC[C@H]3O[C@H](C(=O)OC(C)C)CC[C@@H]3C)O2)c(C)c1	1.9%	.	.	.	?	.
CS(=O)(=O)c1ncc(Cl)c(C(=O)Nc2c(C(=O)c3ccc(Cl)cc3)oc3ccccc23)n1	0.0%	.	-9.2%	?	10.6%	3.4%
COc1ccc(Cc2nnc(NC(=O)Nc3ccc(F)cc3)s2)cc1OC	.	18.9µM*	-5.8%	?	?	?
COc1ccc(CC(=O)NCCS(=O)(=O)N2CCN(c3ccccc3OC)CC2)cc1	.	-4.7%	-5.8%	29.1µM*	3.3%	?
COc1ccc(OC)c(CC(NC(C)=O)C(=O)NC2CCN(c3nc(OC)nc(OC)n3)CC2)c1 (stereo unspecified)	-0.6%	-8.2%	1.2%	-8.1%	-12.8%	9.8%
Cc1ccccc1OCC(=O)NC(=S)Nc1ccc2c3c(cccc13)CC2	0.0%	2.99µM*	-3.2%	18.4µM*	-25.1%	18.4µM*
COC(=O)c1ccc2nc(-c3ccccc3)c(Cc3ccc(C)cc3)n2c1	.	0.3%	.	?	.	?
CCOc1nc(N2CCCCC2)nc(-n2cc(-c3ccccc3)nn2)n1	0.5%	-0.1%	-18.2%	16.4µM*	-5.5%	18.4µM*
O=C(N/N=C/c1cn(-c2ccccc2)nc1-c1cccs1)c1ccncc1	8.2%	6.0%	-9.5%	?	-12.8%	?
